Test results published in PubChem BioAssay AID743379 (National Center for Advancing Translational Sciences (NCATS), 2014).
The source made the active and inactive calls. Calls come from the whole dose curve.

Target: Phosphatidylinositol 5-phosphate 4-kinase type-2 beta (Homo sapiens) (UniProt P78356)
Test: qHTS for Inhibitors of PI5P4K: PI5P4K-beta 32P-ATP TLC Secondary Assay for Probe SAR
Settings: recombinant PI5P4K-beta, 32P-ATP TLC lipid kinase assay
Source text: In addition to finding PI5P, we discovered the type II phosphatidylinositol 5-phosphate 4-kinase (PI5P4K) family (alpha, beta, gamma isoforms) that catalyze the conversion of PI5P to PI(4,5)P2. Alternatively, PI(4,5)P2 can also be synthesized through phosphatidylinositol-4-phosphate (PI4P) by the type I phosphatidylinositol 4-phosphate 5-kinases (PI4P5K). These PI5P4K enzymes therefore represent one way by which cells can regulate endogenous PI5P levels and play important roles in insulin signaling and in stress responses. […] A qHTS PI5P4K-alpha ADP-Glo assay was developed to identify specific modulators of human PI5P4K, phosphatidylinositol-5-phosphate 4-kinase (Type II PIPK). To confirm that the active compounds and their analogs were true and selective inhibitors, a secondary Thin-layer Chromatography (TLC) assays against recombinant PI5P4K-alpha, PI4P5K-alpha or PI5P4K-beta that utilize a radioactively labeled ATP were developed. The data herein is the result of the PI5P4K-beta TLC assay. […]
The kinase reaction was carried out in a total of 50 microL of kinase buffer (50 mM HEPES pH 7.4 and 10 mM MgCl2) containing 20 microM of the lipids that were suspended by sonication. […] The radiolabeled product, PI(4,5)P2, was quantified with a phosphorimager (Molecular Dynamics, STORM840, GE Healthcare, Waukesha, WI, USA).

Sequence of Phosphatidylinositol 5-phosphate 4-kinase type-2 beta (Homo sapiens) (P78356 whole entry, looked up): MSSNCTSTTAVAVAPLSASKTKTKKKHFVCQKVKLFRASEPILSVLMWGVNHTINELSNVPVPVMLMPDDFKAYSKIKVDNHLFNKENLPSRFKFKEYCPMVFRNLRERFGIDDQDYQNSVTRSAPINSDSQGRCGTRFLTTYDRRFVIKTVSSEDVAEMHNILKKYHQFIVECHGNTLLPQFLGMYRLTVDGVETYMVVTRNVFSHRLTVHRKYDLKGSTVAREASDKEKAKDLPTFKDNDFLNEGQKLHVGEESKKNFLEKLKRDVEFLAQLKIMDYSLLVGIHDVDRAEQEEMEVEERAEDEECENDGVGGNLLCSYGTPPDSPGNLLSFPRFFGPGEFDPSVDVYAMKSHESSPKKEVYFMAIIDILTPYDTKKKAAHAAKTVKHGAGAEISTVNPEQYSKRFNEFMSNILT

Row | Structure (SMILES) | Potency
1 | O=C1Nc2ccc(C(=O)c3ccco3)cc2/C1=C/c1cc(Cl)c(O)c(Cl)c1 | 0.89 µM (active)
